{"source": "paper PMC9574860", "about": "“Chemical Toolkit for PARK7: Potent, Selective, and High-Throughput” (Journal of Medicinal Chemistry, 2022)", "note": "Among all 7,900 compounds or so, about 400 (5.1%) showed an effect of 50% or more. Many of the other results were omitted from the sample, so strong results are more common in it than they were.", "data": [{"molecular_target": "Parkinson's disease protein 7 (PARK7/DJ1) (human, UniProt Q99497)", "sequence (Q99497 whole entry, looked up, the tested form may be a part)": "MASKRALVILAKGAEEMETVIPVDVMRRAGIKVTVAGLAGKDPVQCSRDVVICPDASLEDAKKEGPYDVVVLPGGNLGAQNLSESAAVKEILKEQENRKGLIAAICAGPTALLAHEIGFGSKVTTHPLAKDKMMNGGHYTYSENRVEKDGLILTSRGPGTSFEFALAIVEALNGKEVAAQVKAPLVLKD", "assay": "primary screen, percent inhibition; read as competition with a fluorescent probe by fluorescence polarization; higher = more effect of the substance", "conditions": "100 µM", "procedure,_shortened": "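Fluorescence-polarization probe displacement (JYQ-107, 20 nM final, 2 h) after 2 h preincubation of PARK7 (0.2 μM final) with each fragment at 100 μM final. Read-out ex/em 480/520 nm; remaining activity derived from FP signal loss relative to reference controls.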", "units": {"Inhibition %": "%"}, "values": [{"smiles": "N#Cc1nc(F)ccc1O", "Inhibition %": 55.2}, {"smiles": "Cc1cccc(N(Cc2ccccc2)C(=O)CCl)c1", "Inhibition %": 9.42}, {"smiles": "O=C1CC2(CCNCC2)N1", "Inhibition %": 3.72}, {"smiles": "O=C(CCl)Nc1ccc2c(c1)OCO2", "Inhibition %": 46.5}, {"smiles": "O=C(CCl)c1ccoc1", "Inhibition %": 76.6}, {"smiles": "N#Cc1nccnc1N1CCc2c(F)ccc(F)c2C1", "Inhibition %": 41}, {"smiles": "C=CC(=O)N1CCC(C(=O)NCC(F)(F)F)C1", "note": "(stereo not shown)", "Inhibition %": 4.08}, {"smiles": "CC(C)c1nc2c(n1C)CCN(c1cccnc1C#N)C2", "Inhibition %": 87}, {"smiles": "CCn1cc(NS(=O)(=O)C=Cc2ccccc2)cn1", "Inhibition %": 81.4}, {"smiles": "C=CC(=O)N1CCOCC1c1cccn1C", "note": "(stereo not shown)", "Inhibition %": 7.42}, {"smiles": "NC(=O)c1ccccc1NC(=O)CCl", "Inhibition %": 0.06}, {"smiles": "CCN(CC)S(=O)(=O)c1cccc(NC(=O)CCl)c1", "Inhibition %": 22.5}, {"smiles": "O=C(N1CCC1c1ccccc1)n1ccnc1", "note": "(stereo not shown)", "Inhibition %": 11.7}, {"smiles": "C=CC(=O)N1CCOCC1CC(F)F", "note": "(stereo not shown)", "Inhibition %": 17}, {"smiles": "O=C1CC(C(F)(F)F)N(C(=O)CCl)c2ccccc2N1", "note": "(stereo not shown)", "Inhibition %": 53}, {"smiles": "CC1CC(N2CCc3sccc3C2)C(=O)O1", "note": "(stereo not shown)", "Inhibition %": 13.9}, {"smiles": "CCN(CC)S(=O)(=O)c1cc(NC(=O)CCl)ccc1C", "Inhibition %": 7.16}, {"smiles": "O=C(CCl)N(C1CC1)C1CCS(=O)(=O)C1", "note": "(stereo not shown)", "Inhibition %": 5.73}, {"smiles": "O=C(O)C1COCCN1C(=O)C=Cc1ccc(Cl)s1", "note": "(stereo not shown)", "Inhibition %": 13.1}, {"smiles": "O=C(CCl)Nc1ccc(F)c(F)c1", "Inhibition %": 25.9}, {"smiles": "CNC(=O)Cn1nc(-c2ccc(F)cc2)oc1=O", "Inhibition %": 16.9}, {"smiles": "O=C(Cn1nc(-c2ccccc2)oc1=O)N1CCSCC1", "Inhibition %": 5.67}, {"smiles": "NC(=O)c1csc(C(=O)CCl)c1", "Inhibition %": 101}, {"smiles": "C=CC(=O)NCC1CCC=CO1", "note": "(stereo not shown)", "Inhibition %": 6.04}, {"smiles": "O=C1OCCC1N1C(=O)c2ccccc2S1(=O)=O", "note": "(stereo not shown)", "Inhibition %": 6.02}, {"smiles": "O=C(O)Cc1ccc(S(=O)(=O)F)cc1", "Inhibition %": 89.7}, {"smiles": "O=C(CCl)N1CCNCC1.O=C(O)C(F)(F)F", "Inhibition %": 7.16}, {"smiles": "Cc1nc(C)c(C(=O)CCl)o1", "Inhibition %": 95.2}, {"smiles": "Cn1c(=O)c2c(nc(Cl)n2CCS(=O)(=O)F)n(C)c1=O", "Inhibition %": 3.18}, {"smiles": "CN(Cc1cnn(C)c1)C(=O)CCl.Cl", "Inhibition %": 20.6}, {"smiles": "C#CC(=O)Nc1cc2ccccc2cc1C(=O)O", "Inhibition %": 29.8}, {"smiles": "O=C(CCl)N1CCN(Cc2ccc3c(c2)OCCO3)CC1", "Inhibition %": 15.8}, {"smiles": "CCc1nccn1S(=O)(=O)c1cc(C)c(OC)cc1C", "Inhibition %": 7.23}, {"smiles": "C=CC(=O)N1CCOc2ccccc21", "Inhibition %": 9.1}]}]}
